PubChem BioAssay (EPA / NIEHS)
Results filed as inconclusive are left out. The source made the active and inactive calls. Rule for the calls: active = hit-call score of the fitted dose curve at least 0.9, where 1 is the maximum; inconclusive = response in the unintended direction; inactive = score below 0.9.

Experiments:
[1] = Tanguay_ZF_120hpf_MORT_legacy: (Legacy) Oregon State University Tanguay Lab 120 Hour Post-fertilization zebrafish Assay for Mortality (AID 2283633)
Outline: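 Dechorionated Tropical 5D wild-type zebrafish embryos, one per well from 6 hpf, static exposure in 0.64% DMSO at 28C until 120 hpf. Mortality scored as binary by brightfield microscopy at 24 and 120 hpf.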

[2] = Tanguay_ZF_120hpf_YSE_legacy: (Legacy) Oregon State University Tanguay Lab 120 Hour Post-fertilization zebrafish Assay for Yolk Sac Edema (AID 2283634)
Outline: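 Dechorionated Tropical 5D wild-type zebrafish embryos were exposed statically, one per well, from 6 to 120 hpf at 28C in 0.64% DMSO. Yolk sac edema was scored present/absent by brightfield at 120 hpf, and dead embryos were excluded.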

[3] = Tanguay_ZF_120hpf_AXIS_legacy: (Legacy) Oregon State University Tanguay Lab 120 Hour Post-fertilization zebrafish Assay for Body Axis Malformation (AID 2283635)
Outline: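 Dechorionated wild-type Tropical 5D zebrafish embryos, one per well, statically exposed from 6 hpf to 120 hpf at 28C in 0.64% DMSO final. Body axis malformation scored present/absent by brightfield microscopy at 120 hpf; dead embryos excluded.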

[4] = Tanguay_ZF_120hpf_EYE_legacy: (Legacy) Oregon State University Tanguay Lab 120 Hour Post-fertilization zebrafish Assay for Eye Malformation (AID 2283636);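 note: binary presence or absence of eye malformation scored by brightfield in 120 hpf larvae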
Outline: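 Static waterborne exposure of dechorionated zebrafish embryos (strain Tropical 5D), 6 to 120 hpf, sealed plates at 28C, 0.64% DMSO vehicle. Eye malformation is scored as a binary endpoint, with gain of signal analysed relative to DMSO.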

[5] = Tanguay_ZF_120hpf_SNOU_legacy: (Legacy) Oregon State University Tanguay Lab 120 Hour Post-fertilization zebrafish Assay for Snout Malformation (AID 2283637)
Outline: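 Dechorionated zebrafish, individually housed from 6 hpf in covered, sealed wells at 28C with 0.64% DMSO vehicle, were examined at 120 hpf for snout malformation. Responses were binary and analysed positive-direction relative to DMSO.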

[6] = Tanguay_ZF_120hpf_JAW_legacy: (Legacy) Oregon State University Tanguay Lab 120 Hour Post-fertilization zebrafish Assay for Jaw Malformation (AID 2283638)
Outline: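 Dechorionated Tropical 5D wild-type zebrafish embryos, one per well, exposed statically from 6 hpf to 120 hpf at 28C in 0.64% DMSO. Jaw malformation was scored by brightfield microscopy as present or absent. It was not scored in dead embryos.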

[7] = Tanguay_ZF_120hpf_OTIC_legacy: (Legacy) Oregon State University Tanguay Lab 120 Hour Post-fertilization zebrafish Assay for Otic Vesicle Malformation (AID 2283639)
Outline: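 Statically exposed wild-type 5D zebrafish embryos, kept sealed and dark at 28C through 120 hours post fertilization, were examined by brightfield microscopy for otic vesicle defects. Responses were recorded as present or absent and analysed relative to DMSO.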

[8] = Tanguay_ZF_120hpf_PE_legacy: (Legacy) Oregon State University Tanguay Lab 120 Hour Post-fertilization zebrafish Assay for Pericardial Edema (AID 2283640)
Outline: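 Tropical 5D wild-type zebrafish embryos were statically exposed until 120 hpf at 28C, with 0.64% DMSO final. Pericardial edema was scored by brightfield as present or absent; endpoints were not scored in dead embryos.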

[9] = Tanguay_ZF_120hpf_BRAI_legacy: (Legacy) Oregon State University Tanguay Lab 120 Hour Post-fertilization zebrafish Assay for Brain Malformation (AID 2283641)
Outline: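 Tropical 5D wild-type zebrafish embryos exposed statically until 120 hpf at 28C, 0.64% DMSO final, sealed and dark. Brain malformation scored present/absent by brightfield at 120 hpf; dead embryos excluded. Trimethyltin chloride 5uM positive control.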

[10] = Tanguay_ZF_120hpf_SOMI_legacy: (Legacy) Oregon State University Tanguay Lab 120 Hour Post-fertilization zebrafish Assay for Somite Malformation (AID 2283647)
Outline: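 Dechorionated Tropical 5D wild-type zebrafish embryos, one per well from 6 hpf, statically exposed at 28C to 120 hpf in 0.64% DMSO; somite malformation scored present/absent by brightfield; trimethyltin 5 uM positive control; dead embryos not scored.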

Measured: outcome

O=C(O)c1ccc([N+](=O)[O-])cc1
inactive: [1] | [2] | [3] | [4] | [5] | [6] | [7] | [8] | [9] | [10]
